# According to PubChem BioAssay (EPA / NIEHS):
# Values joined by “and” are separate entries in the source; they are usually repeats but may differ in a detail not shown here. Equal values may be shown once. Results filed as inconclusive are left out. Active and inactive are the calls of the source. The calls were made as follows, unless noted: active = hit-call score of the fitted dose curve at least 0.9, where 1 is the maximum; inconclusive = response in the unintended direction; inactive = score below 0.9.
# Assays:
# [1] = CEETOX_H295R_CORTISOL: CeeTox H295R High-throughput Steroidogenesis Assay for Cortisol (AID 2283438; active = hit-call score of the fitted dose curve at least 0.9, where 1 is the maximum; inactive = score below 0.9;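 also: cortisol secreted into medium quantified by LC-MS/MS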); conditions: actives raise or lower the signal
# How it was run: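 H295R human adrenal cells were prestimulated 48 h with 10 uM forskolin, then exposed 48 h to test chemical (0.1% DMSO final). Medium cortisol was quantified by HPLC-MS/MS after MTBE extraction; bidirectional fitting relative to DMSO baseline.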
# [2] = CEETOX_H295R_DOC: CeeTox H295R High-throughput Steroidogenesis Assay for DOC (AID 2283439; active = hit-call score of the fitted dose curve at least 0.9, where 1 is the maximum; inactive = score below 0.9); conditions: actives raise or lower the signal
# How it was run: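 H295R adrenal cells prestimulated 48 h with 10 uM forskolin, then exposed 48 h to test chemical (0.1% DMSO final). Medium 11-deoxycorticosterone extracted with MTBE, quantified by HPLC-MS/MS; bidirectional fit versus DMSO baseline; MTT viability in same wells.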
# [3] = CEETOX_H295R_PROG: CeeTox H295R High-throughput Steroidogenesis Assay for Progesterone (PROG) (AID 2283442; active = hit-call score of the fitted dose curve at least 0.9, where 1 is the maximum; inactive = score below 0.9;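 as to AC50: human H295R adrenal cells primed with 10 µM forskolin before dosing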); conditions: actives raise or lower the signal
# How it was run: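 Measured analyte is progesterone secreted by H295R cells at 48 h of chemical treatment, following 10 uM forskolin priming. Quantitation used HPLC-MS/MS against a 7-point standard curve; cytotoxicity was checked by MTT absorbance.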
# [4] = biological target: D(1A) dopamine receptor (Homo sapiens) (UniProt P21728); test: NVS_GPCR_hDRD1: NovaScreen (NVS) G Protein-Coupled Receptor Assay for human Dopamine Receptor D1 (DRD1) (AID 2283269)
# Sequence of D(1A) dopamine receptor (Homo sapiens) (P21728 whole entry, looked up): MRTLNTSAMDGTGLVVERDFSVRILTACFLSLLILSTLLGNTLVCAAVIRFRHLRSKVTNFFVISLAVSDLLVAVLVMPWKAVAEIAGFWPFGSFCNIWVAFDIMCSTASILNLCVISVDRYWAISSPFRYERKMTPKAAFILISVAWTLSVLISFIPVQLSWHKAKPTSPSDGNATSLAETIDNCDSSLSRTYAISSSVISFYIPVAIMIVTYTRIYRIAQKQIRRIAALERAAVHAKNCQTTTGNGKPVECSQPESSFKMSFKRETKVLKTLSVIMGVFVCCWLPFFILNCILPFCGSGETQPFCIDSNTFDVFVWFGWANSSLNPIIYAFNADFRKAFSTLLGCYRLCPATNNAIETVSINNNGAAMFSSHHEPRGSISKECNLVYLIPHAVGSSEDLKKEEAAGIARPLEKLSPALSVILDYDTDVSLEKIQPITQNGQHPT
# How it was run: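 Radioligand displacement binding on membranes/protein extracted from HEK293 expressing human D1, cell-free; read 1 h after dosing by filter-based scintillation counting. Primary screen in duplicate at 25 uM, actives followed up in concentration series; signal loss versus DMSO baseline.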
# [5] = CCTE_Deisenroth_5AR_NBTE_donor: CCTE's 5alpha-reductase NanoBRET Target Engagement Assay […], Deisenroth Lab (AID 2284319; active = hit-call score of the fitted dose curve at least 0.9, where 1 is the maximum; inactive = score below 0.9); conditions: actives raise or lower the signal
# How it was run: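 HEK293T cells transiently expressing SRD5A2-NanoLuc, exposed 5 h to chemicals (8 points, 10 nM - 29.9 uM), with testosterone tracer for the final 2 h. Donor luminescence at 460 nm read after Nano-Glo substrate plus extracellular NanoLuc inhibitor; bidirectional fit versus DMSO.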
# [6] = CCTE_Deisenroth_5AR_NBTE_acceptor: CCTE's 5alpha-reductase NanoBRET Target Engagement Assay - Autofluorescence Screen, Deisenroth Lab (AID 2284321; active = hit-call score of the fitted dose curve at least 0.9, where 1 is the maximum; inactive = score below 0.9;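 also: compound fluorescence in the acceptor channel under 460 nm excitation flags autofluorescence artifacts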); conditions: actives raise or lower the signal
# How it was run: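 Using three independent plate-reader runs, nominal 100 uM chemicals were checked for intrinsic fluorescence (ex 460 nm). DMSO defined the baseline for bidirectional fitting.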
# [7] = system: SRD5A2 (gene 6716); test: CCTE_Deisenroth_5AR_NBTE_ratio: CCTE's 5alpha-reductase NanoBRET Target Engagement Assay - Ratio, Deisenroth Lab (AID 2284322; active = hit-call score of the fitted dose curve at least 0.9, where 1 is the maximum; inactive = score below 0.9); conditions: actives raise or lower the signal
# How it was run: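 Reverse-transfect HEK293T with pNLF1-C-SRD5A2, express 20 h. Pre-incubate cells with chemical 3 h (8-point series, 10 nM - 29.9 uM, duplicate). Add testosterone tracer, 2 h more. Add substrate/inhibitor, read donor and acceptor emission.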
# [8] = biological target: human Peripheral-type Benzodiazepine Receptor (PBR), TSPO (gene 706) (UniProt P30536); test: NVS_MP_hPBR: NovaScreen (NVS) Membrane Protein Assay for human Peripheral-type Benzodiazepine Receptor (PBR) (AID 2283331);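 also: hits reduce radioligand binding relative to DMSO baseline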
# Sequence of human Peripheral-type Benzodiazepine Receptor (PBR), TSPO (gene 706) (P30536 whole entry, looked up): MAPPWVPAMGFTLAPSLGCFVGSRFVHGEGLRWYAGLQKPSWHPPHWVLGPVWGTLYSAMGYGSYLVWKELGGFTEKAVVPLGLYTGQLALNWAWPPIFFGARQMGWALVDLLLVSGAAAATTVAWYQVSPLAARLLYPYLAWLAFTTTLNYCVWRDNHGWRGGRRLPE
# How it was run: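 Radioligand displacement on human colonic cell membranes, 1 h incubation; bound radioactivity by filtration and scintillation counting. Primary screen in duplicate at 25 uM single concentration, actives followed up in concentration series; loss of binding versus DMSO.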
# [9] = biological target: human Caspase 5 (CASP5), CASP5 (gene 838) (UniProt P51878); test: NVS_ENZ_hCASP5: NovaScreen (NVS) Enzymatic Assay for human Caspase 5 (CASP5) (AID 2283137)
# Sequence of human Caspase 5 (CASP5), CASP5 (gene 838) (P51878 whole entry, looked up): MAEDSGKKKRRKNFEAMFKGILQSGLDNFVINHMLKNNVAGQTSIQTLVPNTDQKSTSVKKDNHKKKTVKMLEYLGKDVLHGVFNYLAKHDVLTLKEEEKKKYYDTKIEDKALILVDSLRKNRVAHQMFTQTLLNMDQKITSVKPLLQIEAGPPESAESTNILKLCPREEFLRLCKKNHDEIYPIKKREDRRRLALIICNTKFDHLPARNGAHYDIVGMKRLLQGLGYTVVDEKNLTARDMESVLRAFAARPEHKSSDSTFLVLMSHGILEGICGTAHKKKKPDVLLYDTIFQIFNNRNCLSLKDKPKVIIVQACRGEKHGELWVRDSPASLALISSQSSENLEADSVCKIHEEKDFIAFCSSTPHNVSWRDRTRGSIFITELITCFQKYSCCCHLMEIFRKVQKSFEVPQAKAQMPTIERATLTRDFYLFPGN
# How it was run: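 Recombinant E. coli-expressed human caspase 5 in a cell-free enzyme assay; fluorescence intensity read 2 hours after chemical dosing. Single-concentration duplicate screen at 25 uM, then concentration-response up to 50 uM for hits; DMSO negative control.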
# [10] = biological target: human Dual Specificity Protein Phosphatase 3 (DUSP3), DUSP3 (gene 1845) (UniProt P51452); test: NVS_ENZ_hDUSP3: NovaScreen (NVS) Enzymatic Assay for human Dual Specificity Protein Phosphatase 3 (DUSP3) (AID 2283152);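 also: phosphatase activity of recombinant human DUSP3 on a fluorogenic substrate without cells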
# Sequence of human Dual Specificity Protein Phosphatase 3 (DUSP3), DUSP3 (gene 1845) (P51452 whole entry, looked up): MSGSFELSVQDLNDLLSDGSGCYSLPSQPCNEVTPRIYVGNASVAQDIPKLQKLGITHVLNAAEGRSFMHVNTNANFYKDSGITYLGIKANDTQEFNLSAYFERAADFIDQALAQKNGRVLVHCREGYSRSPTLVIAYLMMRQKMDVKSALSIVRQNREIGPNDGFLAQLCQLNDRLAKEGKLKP
# How it was run: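 Cell-free assay with recombinant human DUSP3 and fluorogenic substrate, read by fluorescence intensity. Primary screen ran duplicate at 25 uM; actives followed up in concentration series; loss of signal versus DMSO scored.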
# [11] = biological target: human Phosphoinositide 3-kinase alpha (PI3Ka), PIK3CA (gene 5290) (UniProt P42336); test: NVS_ENZ_hPI3Ka: NovaScreen (NVS) Enzymatic Assay for human Phosphoinositide 3-kinase alpha (PI3Ka) (AID 2283196)
# Sequence of human Phosphoinositide 3-kinase alpha (PI3Ka), PIK3CA (gene 5290) (P42336 whole entry, looked up): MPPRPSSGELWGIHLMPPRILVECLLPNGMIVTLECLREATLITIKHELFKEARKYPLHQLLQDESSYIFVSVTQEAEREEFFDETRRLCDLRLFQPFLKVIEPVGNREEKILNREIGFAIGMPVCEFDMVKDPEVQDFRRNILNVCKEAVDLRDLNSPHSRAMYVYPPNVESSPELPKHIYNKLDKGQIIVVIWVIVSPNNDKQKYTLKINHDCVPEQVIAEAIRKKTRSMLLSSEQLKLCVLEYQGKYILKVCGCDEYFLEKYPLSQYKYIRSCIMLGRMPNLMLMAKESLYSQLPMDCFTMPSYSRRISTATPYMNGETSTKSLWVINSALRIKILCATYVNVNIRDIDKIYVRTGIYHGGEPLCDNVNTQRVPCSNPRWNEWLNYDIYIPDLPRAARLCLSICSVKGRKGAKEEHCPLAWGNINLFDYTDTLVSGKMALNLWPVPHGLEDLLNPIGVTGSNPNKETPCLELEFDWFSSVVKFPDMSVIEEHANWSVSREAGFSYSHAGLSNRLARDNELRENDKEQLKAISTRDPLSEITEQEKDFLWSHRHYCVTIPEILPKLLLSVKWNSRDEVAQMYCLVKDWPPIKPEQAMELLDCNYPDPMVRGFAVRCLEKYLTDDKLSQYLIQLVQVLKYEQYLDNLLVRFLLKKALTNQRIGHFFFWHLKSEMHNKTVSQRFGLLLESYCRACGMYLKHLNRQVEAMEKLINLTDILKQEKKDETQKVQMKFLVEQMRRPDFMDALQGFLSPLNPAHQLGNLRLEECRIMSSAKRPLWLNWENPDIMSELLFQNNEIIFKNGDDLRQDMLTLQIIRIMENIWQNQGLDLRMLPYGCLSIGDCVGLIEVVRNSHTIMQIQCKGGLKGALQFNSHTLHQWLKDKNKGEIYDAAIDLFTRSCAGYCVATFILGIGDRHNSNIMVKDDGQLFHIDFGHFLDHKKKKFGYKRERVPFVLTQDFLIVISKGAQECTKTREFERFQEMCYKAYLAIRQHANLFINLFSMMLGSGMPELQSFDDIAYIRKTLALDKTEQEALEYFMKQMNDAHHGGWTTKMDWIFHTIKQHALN
# How it was run: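 Recombinant human PI3Kα with fluorescent substrate, 1 h, product separated by electrophoretic mobility shift; 25 uM duplicate screen, hits (e.g., 30% inhibition) retested singly up to 50 uM; loss of signal vs DMSO.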
# [12] = biological target: Peroxisome proliferator-activated receptor gamma (Homo sapiens) (UniProt P37231); test: OT_PPARg_PPARgSRC1_0480: Odyssey Thera (OT) 8-hour Protein-Complementation Assay for Peroxisome Proliferator-activated Receptor Gamma / SRC-1 Co-activator (AID 2283387);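 also: nuclear to cytoplasmic split Venus YFP fluorescence ratio reporting PPARg SRC-1 interaction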
# Sequence of Peroxisome proliferator-activated receptor gamma (Homo sapiens) (P37231 whole entry, looked up, the tested form may be a part): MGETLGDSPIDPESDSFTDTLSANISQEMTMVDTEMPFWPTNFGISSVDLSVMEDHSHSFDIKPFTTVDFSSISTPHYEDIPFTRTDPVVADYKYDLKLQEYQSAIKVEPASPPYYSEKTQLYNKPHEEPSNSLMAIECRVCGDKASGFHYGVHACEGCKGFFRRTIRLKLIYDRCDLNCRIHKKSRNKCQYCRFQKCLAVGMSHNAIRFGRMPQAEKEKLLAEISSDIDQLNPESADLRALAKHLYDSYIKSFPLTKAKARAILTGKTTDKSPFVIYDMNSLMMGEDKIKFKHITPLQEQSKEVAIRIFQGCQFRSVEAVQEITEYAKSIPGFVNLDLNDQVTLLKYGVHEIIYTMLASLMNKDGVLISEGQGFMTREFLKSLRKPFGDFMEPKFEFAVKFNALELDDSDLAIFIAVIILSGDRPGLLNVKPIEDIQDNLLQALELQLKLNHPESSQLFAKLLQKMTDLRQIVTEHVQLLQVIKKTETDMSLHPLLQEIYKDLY
# How it was run: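 HEK293T transiently transfected with PPARg and SRC-1 fused to Venus YFP fragments, compounds 8 h at 37C. Fixed, Draq5-stained cells imaged; nuclear/cytoplasmic 488 nm fluorescence ratio over at least 350 cells per image; gain fitted versus DMSO.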
# [13] = CCTE_Deisenroth_AIME_384WELL_CTox_Inactive: Cytotoxicity Assessment (CTOX) in CCTE's 384-well Estrogen Receptor Transactivation Assay without AIME metabolic competence (metabolism negative), Deisenroth Lab (AID 2284039);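 also: cell viability via live-cell protease substrate cleaved to fluorescent probe; cells exposed 24 h to medium preincubated 2 h with alginate-water beads without S9; loss of fluorescence signal means loss of viability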
# How it was run: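 VM7Luc4E2 cells, metabolism-negative arm: test chemicals (0.002–200 uM, 10 points) pre-incubated 2 h with alginate-water microspheres, then medium transferred to cells for 24 h. Viability read as protease-substrate cleavage to fluorescent probe; loss-of-signal, bidirectional fitting.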
# [14] = biological target: human Matrix Metalloproteinase-9 (MMP9), MMP9 (gene 4318) (UniProt P14780); test: NVS_ENZ_hMMP9: NovaScreen (NVS) Enzymatic Assay for human Matrix Metalloproteinase-9 (MMP9) (AID 2283190);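 also: cell-free recombinant MMP9 protease activity read by fluorescent substrate signal; active means inhibition seen as loss of fluorescence signal versus DMSO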
# How it was run: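 Cell-free recombinant MMP9 enzyme activity measured by fluorescence intensity 1 h after dosing. Primary screen in duplicate at 25 uM, actives followed in concentration series; loss of signal relative to DMSO.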
# [15] = biological target: rat Thyrotropin Releasing Hormone Receptor (TRH), Trhr (gene 25570) (UniProt Q01717); test: NVS_GPCR_rTRH: NovaScreen (NVS) G Protein-Coupled Receptor Assay for rat Thyrotropin Releasing Hormone Receptor (TRH) (AID 2283329);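 also: hit means lower bound tracer signal versus DMSO baseline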
# Sequence of rat Thyrotropin Releasing Hormone Receptor (TRH), Trhr (gene 25570) (Q01717 whole entry, looked up): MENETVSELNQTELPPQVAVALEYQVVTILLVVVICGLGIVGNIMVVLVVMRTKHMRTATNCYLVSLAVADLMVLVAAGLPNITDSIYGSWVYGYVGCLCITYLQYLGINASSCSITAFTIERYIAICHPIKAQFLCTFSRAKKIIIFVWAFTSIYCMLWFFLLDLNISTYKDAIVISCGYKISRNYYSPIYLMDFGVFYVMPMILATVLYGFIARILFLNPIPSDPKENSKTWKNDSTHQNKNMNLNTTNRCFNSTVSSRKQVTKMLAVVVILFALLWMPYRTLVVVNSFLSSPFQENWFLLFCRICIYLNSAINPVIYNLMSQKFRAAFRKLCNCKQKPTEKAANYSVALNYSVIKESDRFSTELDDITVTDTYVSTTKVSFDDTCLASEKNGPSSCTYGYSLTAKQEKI
# How it was run: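 Rat forebrain membranes; radioligand displacement at TRH receptor by filter-based scintillation counting, read 4 h after dosing. Duplicate single-point screen at 25 uM, actives rerun in concentration series; loss of signal relative to DMSO.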
# [16] = biological target: human Caspase 2 (CASP2), CASP2 (gene 835) (UniProt P42575); test: NVS_ENZ_hCASP2: NovaScreen (NVS) Enzymatic Assay for human Caspase 2 (CASP2) (AID 2283135)
# Sequence of human Caspase 2 (CASP2), CASP2 (gene 835) (P42575 whole entry, looked up): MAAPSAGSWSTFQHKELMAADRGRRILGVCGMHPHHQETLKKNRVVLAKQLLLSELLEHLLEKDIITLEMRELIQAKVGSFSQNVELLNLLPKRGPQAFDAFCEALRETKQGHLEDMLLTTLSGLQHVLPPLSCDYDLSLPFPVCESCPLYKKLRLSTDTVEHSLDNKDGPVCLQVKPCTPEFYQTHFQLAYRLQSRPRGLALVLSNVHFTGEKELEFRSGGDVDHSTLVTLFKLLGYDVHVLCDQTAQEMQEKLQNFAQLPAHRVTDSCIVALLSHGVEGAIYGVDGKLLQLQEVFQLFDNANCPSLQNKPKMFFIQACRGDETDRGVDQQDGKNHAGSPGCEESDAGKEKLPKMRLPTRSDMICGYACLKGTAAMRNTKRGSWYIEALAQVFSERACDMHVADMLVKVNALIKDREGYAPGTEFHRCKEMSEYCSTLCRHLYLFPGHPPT
# How it was run: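 E. coli-expressed enzyme in a cell-free protease assay, fluorescence read 1 h after dosing. Compounds at 25 uM in duplicate, with concentration-response up to 50 uM for hits; loss of signal against DMSO baseline.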
# [17] = biological target: human p21 Activated Kinase 4 (PAK4), PAK4 (gene 10298) (UniProt O96013); test: NVS_ENZ_hPAK4: NovaScreen (NVS) Enzymatic Assay for human p21 Activated Kinase 4 (PAK4) (AID 2283189)
# Sequence of human p21 Activated Kinase 4 (PAK4), PAK4 (gene 10298) (O96013 whole entry, looked up): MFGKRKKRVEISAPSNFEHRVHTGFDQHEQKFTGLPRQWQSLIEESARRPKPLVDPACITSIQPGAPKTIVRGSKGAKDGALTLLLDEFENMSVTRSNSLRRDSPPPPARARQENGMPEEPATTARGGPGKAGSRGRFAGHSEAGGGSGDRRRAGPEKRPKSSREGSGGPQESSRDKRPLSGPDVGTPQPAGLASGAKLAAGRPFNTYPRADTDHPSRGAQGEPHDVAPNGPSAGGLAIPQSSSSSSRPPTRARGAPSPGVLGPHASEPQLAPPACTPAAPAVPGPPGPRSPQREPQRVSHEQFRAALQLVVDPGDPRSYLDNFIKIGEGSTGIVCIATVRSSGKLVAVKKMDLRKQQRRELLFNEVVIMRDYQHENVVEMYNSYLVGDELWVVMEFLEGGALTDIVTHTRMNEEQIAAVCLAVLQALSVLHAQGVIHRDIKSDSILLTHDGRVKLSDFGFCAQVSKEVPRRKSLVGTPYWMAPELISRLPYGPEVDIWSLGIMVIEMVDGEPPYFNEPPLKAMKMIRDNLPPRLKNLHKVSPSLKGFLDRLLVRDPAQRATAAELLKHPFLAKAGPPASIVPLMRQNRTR
# How it was run: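 Cell-free recombinant human PAK4 activity assay; fluorescent substrate and product separated by electrophoretic mobility shift, read 1 h after dosing. Initially tested in duplicate at 25 uM, relative to DMSO baseline.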
# [18] = biological target: human Protein Tyrosine Phosphatase Receptor Type C (PTPRC), PTPRC (gene 5788) (UniProt P08575); test: NVS_ENZ_hPTPRC: NovaScreen (NVS) Enzymatic Assay for human Protein Tyrosine Phosphatase Receptor Type C (PTPRC) (AID 2283212)
# How it was run: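 Yeast-extracted human PTPRC used in a cell-free colorimetric enzyme activity read-out, 1 h after dosing. Primary screen in duplicate at 25 uM; actives rerun in concentration-response up to 50 uM, DMSO as baseline.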
# [19] = biological target: human AMP-activated Protein Kinase, alpha 1 (AMPKa1), PRKAA1 (gene 5562) (UniProt Q13131); test: NVS_ENZ_hAMPKa1: NovaScreen (NVS) Enzymatic Assay for human AMP-activated Protein Kinase, alpha 1 (AMPKa1) (AID 2283130)
# How it was run: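 Recombinant human AMPKα1 activity was measured cell-free by fluorescent substrate conversion with electrophoretic mobility-shift separation, 1 h after dosing. Duplicate single-point screening was at 25 uM; actives (≥30% inhibition) were retested in concentration-response up to 50 uM.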
# [20] = biological target: rat Monoamine Oxidase, MAO-B, Central (MAOBC), Maob (gene 25750) (UniProt P19643); test: NVS_ENZ_rMAOBC: NovaScreen (NVS) Enzymatic Assay for rat Monoamine Oxidase, MAO-B, Central (MAOBC) (AID 2283238)
# Sequence of rat Monoamine Oxidase, MAO-B, Central (MAOBC), Maob (gene 25750) (P19643 whole entry, looked up): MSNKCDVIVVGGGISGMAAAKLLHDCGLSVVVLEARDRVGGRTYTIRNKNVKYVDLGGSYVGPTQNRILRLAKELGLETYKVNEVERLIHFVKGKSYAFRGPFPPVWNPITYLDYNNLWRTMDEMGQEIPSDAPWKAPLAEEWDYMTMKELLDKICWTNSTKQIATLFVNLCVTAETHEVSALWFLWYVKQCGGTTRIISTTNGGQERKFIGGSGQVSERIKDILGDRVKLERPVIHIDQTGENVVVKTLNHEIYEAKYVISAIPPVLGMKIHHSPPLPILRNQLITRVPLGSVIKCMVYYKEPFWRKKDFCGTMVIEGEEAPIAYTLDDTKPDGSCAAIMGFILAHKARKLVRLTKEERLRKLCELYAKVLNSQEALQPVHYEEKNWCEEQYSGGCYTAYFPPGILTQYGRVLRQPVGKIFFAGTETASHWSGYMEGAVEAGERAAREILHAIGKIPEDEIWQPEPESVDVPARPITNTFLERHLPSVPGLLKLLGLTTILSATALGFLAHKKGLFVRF
# How it was run: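 MAO-B activity in rat brain tissue preparation, cell-free, measured radiometrically by scintillation counting 1.17 h after dosing. Screened in duplicate at 25 uM; actives then in concentration-response up to 50 uM. Loss of signal versus DMSO scored.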
compound,measurement,setting,value
c1ccc(Nc2ccc3ccccc3c2)cc1,outcome,[1],inactive
same,outcome,[2],inactive
same,outcome,[3],inactive
O=[N+]([O-])C=Cc1ccccc1,AC50,[4],8.25 µM (active)
CC(C)c1ccc(O)cc1,outcome,[5],inactive
same,outcome,[6],inactive
same,outcome,[7],inactive
COC(=O)COc1ccc(Cl)cc1Cl,AC50,[8],14.9 µM (active)
Nc1ccc(-c2ccc(N)c(N)c2)cc1N,AC50,[9],5.41 µM (active)
same,AC50,[10],8.44 µM (active)
same,outcome,[11],inactive
O=C(O)CCl,outcome,[12],inactive
same,outcome,[13],inactive
Nc1ccccc1,outcome,[13],inactive
CN(C)CCC#N,AC50,[14],9.19 µM (active)
c1ccc2c(c1)CCCC2,outcome,[12],inactive
CC=Cc1ccc2c(c1)OCO2,AC50,[14],5.42 µM (active)
C=CC(=O)OCCO,outcome,[15],inactive
same,outcome,[1],inactive
same,outcome,[2],inactive
same,AC50,[3],5.27 µM (active)
ClCC(Cl)Cl,outcome,[11],inactive
O=C1C(Cl)=C(Cl)C(=O)C(Cl)=C1Cl,AC50,[9],0.148 µM (active)
same,AC50,[10],1.19 µM (active)
same,AC50,[4],4.01 µM (active)
same,AC50,[8],34.4 µM (active)
CC(=O)c1cc2c(cc1C)C(C)(C)C(C)CC2(C)C (stereo not given),outcome,[15],inactive
same,outcome,[5],inactive
same,outcome,[6],inactive
same,outcome,[7],inactive
CSc1ccc(Oc2ccc(S(N)(=O)=O)cc2CN(C)C)cc1C,outcome,[16],inactive
CC(C)(c1ccc(O)cc1)c1ccc(O)cc1,outcome,[17],inactive
same,outcome,[18],inactive
Cc1nc(-c2ccc3c(c2)CCN(CCC2CCC(NC(=O)/C=C/c4ccc(F)cc4)CC2)CC3)no1 (stereo not given),outcome,[19],inactive
CCN(CC)CCOc1ccc(C(=C(Cl)c2ccccc2)c2ccccc2)cc1,AC50,[19],26.5 µM (active)
O=c1c(-c2ccc(O)cc2)coc2cc(O)cc(O)c12,AC50,[20],31.1 µM (active) and 25 µM (active)
N#CSCSc1nc2ccccc2s1,outcome,[20],inactive
O=C(O)Cn1c(=O)n(Cc2ccc(Br)cc2F)c(=O)c2ccc(Cl)cc21,outcome,[16],inactive
same,outcome,[18],inactive
C=CCCCCCCCCCCCC,outcome,[17],inactive
